TSHR agonist – TSH receptor (human) agonism; 73,000 tested, 0.48% active; P16473; AID 926; Potency, µM (highest dose often 57.1 µM), without a hit: at the highest dose activation, usual class: activators; HEK293-CNG-TSHR cells (CNG channel as cAMP sensor), membrane potential dye, cAMP; active means well fitted activation curve with a large enough effect in the main read-out, with a control signal flat, not every such curve was filed as active; inconclusive means small, poorly fitted or top-dose-only effect, or a change in a side signal; inactive means no such curve, though single readings can be large or run the other way; % of control where 0% means no effect;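 further: the control signal comes from parental cells without the receptor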
Target sequence (P16473 whole entry, looked up): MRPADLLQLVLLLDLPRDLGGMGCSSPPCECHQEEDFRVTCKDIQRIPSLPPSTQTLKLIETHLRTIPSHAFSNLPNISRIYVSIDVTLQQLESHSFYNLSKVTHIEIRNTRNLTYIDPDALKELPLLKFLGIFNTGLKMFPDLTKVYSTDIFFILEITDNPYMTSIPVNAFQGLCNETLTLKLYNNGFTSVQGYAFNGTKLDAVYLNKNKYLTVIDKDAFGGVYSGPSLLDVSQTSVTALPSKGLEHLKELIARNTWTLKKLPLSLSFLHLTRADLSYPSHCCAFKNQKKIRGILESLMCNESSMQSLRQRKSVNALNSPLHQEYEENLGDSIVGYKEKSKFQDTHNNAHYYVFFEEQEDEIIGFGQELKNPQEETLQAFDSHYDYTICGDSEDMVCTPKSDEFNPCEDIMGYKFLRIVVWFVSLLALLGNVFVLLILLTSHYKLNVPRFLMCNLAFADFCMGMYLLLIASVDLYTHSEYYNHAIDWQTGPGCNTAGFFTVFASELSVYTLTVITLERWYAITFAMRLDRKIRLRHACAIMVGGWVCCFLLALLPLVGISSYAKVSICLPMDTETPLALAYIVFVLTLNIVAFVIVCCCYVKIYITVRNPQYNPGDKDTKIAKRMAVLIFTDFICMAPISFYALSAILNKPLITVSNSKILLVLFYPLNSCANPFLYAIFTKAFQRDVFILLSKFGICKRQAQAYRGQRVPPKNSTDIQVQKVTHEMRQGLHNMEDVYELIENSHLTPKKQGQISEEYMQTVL
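HEK 293 cells stably expressing TSHR and a cAMP-gated CNG channel; parental CNG-only cells as counterscreen. Cells preloaded 60 min with membrane potential dye plus 100 uM RO 20-1724, then compound 30 min; fluorescence read at 590 nm.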
HEK293 cAMP ctrl – counter-screen for TSHR agonists: cAMP increase in parental HEK293 | parental HEK293 CNG cAMP sensor, membrane potential fluorescence | Potency, µM (doses to about 57.1 µM), for inactives: at the top dose activation, hits mostly activators | 73,000 tested, 2.5% active | AID 938; active means well fitted activation curve with a large enough effect; inconclusive means small, poorly fitted or top-dose-only effect; inactive means no such curve, though single readings can be large or run the other way; further: % of control where 0% means no effect; nearly all actives have a fitted effect of over 55% in size
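Counterscreen for endogenous-receptor signalling: CNG-channel HEK 293 cells report cAMP rise by membrane depolarization. After 60 min dye equilibration with 100 uM RO 20-1724, compounds incubated 30 min before bottom-read fluorescence at 590 nm.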
An asterisk follows results filed as active; ? = inconclusive; . = no result given; [ ] = remark or other dose. Sampled rows, rich in hits. Any-hit rate of the full collection: about 2.9%. Potency means the concentration at half of the fitted maximal effect.

SMILES	TSHR agonist	HEK293 cAMP ctrl
CC1CCc2cc(F)ccc2N1C(=O)c1ccc2c(c1)OCO2 (stereo unspecified)	25µM*	25%
C#CCCCO/N=C1/C[C@@H](O)[C@@H](O)[C@@H]2[C@@H]3C(=O)N(CC)C(=O)[C@H]3CC[C@@H]12	-1%[11.4 µM]	1%[11.4 µM]
CCOC(=O)C(NC(=O)c1ccc(OC)cc1)(Nc1cc(C)on1)C(F)(F)F (stereo unspecified)	6%	14%
Fc1ccc(OCc2nc(-c3ccc(Br)o3)no2)c(F)c1	?	2.5µM*
CCN(CC)c1nc(Nc2ccccc2)nc(Oc2ccc(=O)[nH]n2)n1	11%	14%
Nc1cc(Cl)c([N+](=O)[O-])cc1O	-4%	-23%
COCCn1c(=O)c(-c2cccs2)nc2cnc(Oc3ccc(OC)cc3)nc21	4%	10%
Nc1ncnc2c([C@@H]3O[C@@H](CO)[C@H](O)[C@@H]3O)nsc12	-1%[11.4 µM]	-5%[11.4 µM]
Cc1ccc2oc(-c3ccccc3)c(O)c(=O)c2c1	16%	21%
COc1ccccc1-c1nnc(Nc2nc3c(OC)cccc3s2)o1	9%	11%
Cc1ccc(-c2nnc(SCC(=O)N3CC(C)CC(C)C3)o2)cc1C (stereo unspecified)	?	16µM*
COC(=O)[C@@]1(Cc2ccccc2)[C@H]2c3cc(C(=O)N4CCCC4)n(Cc4ccccn4)c3C[C@H]2CN1C(=O)c1ccccc1	?	3.2µM*
C1CCC(n2nnnc2CN2CCN(C3CCCC3)CC2)CC1	1%	14%
CCCNC(=O)OC[C@@H]1O[C@H](CCO/N=C\[C@@H](OC)[C@H](C)/C=C\CC(=O)OC)C=C[C@@H]1Oc1ccc(OC)cc1	11%[11.4 µM]	17%[11.4 µM]
CC(=O)C1=C(C)NC(SCC(=O)c2ccccc2)=C(C#N)C1c1ccco1 (stereo unspecified)	8%	-3%
CCC(C)(C)n1nnnc1C(c1ccccn1)N1CCOCC1 (stereo unspecified)	-9%	8%
CN(C)c1ncc2nc(-c3cccs3)c(=O)n(C)c2n1	3%	18%
O=C(CSc1nc(Nc2ccccc2)nc(N2CCOCC2)n1)N1CCCC1	8%	-3%
CCCCOCCCNC(=O)Cc1cccs1	?	1.6µM*
CCc1nc(C)cn1S(=O)(=O)c1ccc(Cl)c(Cl)c1Cl	?	25µM*
c1ccc(OCCn2c(-c3ccco3)nc3ccccc32)cc1	?	25µM*
COc1ccc(C2=Nn3c(nnc3-c3cccnc3)SC2)cc1	1%	-3%
CCOc1ccccc1NC(=O)c1cc(Cl)ccc1NC(=O)c1ccco1	?	25µM*
CCNc1ncc2nc(-c3cc(F)cc(F)c3)c(=O)n(CCC#N)c2n1	-2%	7%
COCCN(C(=O)CCCC(=O)Nc1ccccn1)C(C(=O)NC1CCCCC1)c1ccc(C)cc1 (stereo unspecified)	?	7.9µM*
SMILES	TSHR agonist	HEK293 cAMP ctrl
COCCNc1nc(C)nc2c1nc(-c1ccccc1)n2CCN(C)C	6%	8%
COc1cccc(NC(=O)c2ccccc2-c2nc(-c3ccc(F)cc3)no2)c1	?	32µM*
Cc1ccc(S(=O)(=O)NC(=O)NN2CCCCCC2)cc1	-6%[25.6 µM]	10%[25.6 µM]
COc1cccc([C@@H]2Oc3ccc(OC)cc3/C(=N/O[C@@H](C)c3cn([C@H]4COC[C@H]4O)nn3)[C@@H]2O)c1	13%[11.4 µM]	3%[11.4 µM]
CC(C)N(C)C	-7%	13%
Nc1ccc(S(=O)(=O)NCc2nccs2)cc1	5%[11.4 µM]	0%[11.4 µM]
COc1ccc(-n2c(C)cc(C(=O)CSc3nnc(-c4ccoc4C)n3C)c2C)cc1	?	32µM*
O=C(NC1CCCCC1)C(c1ccco1)N(Cc1cccs1)C(=O)Cn1nnc2ccccc21 (stereo unspecified)	?	16µM*
COC(=O)[C@@]1(Cc2ccccc2)[C@H]2c3cc(C(=O)N4CCCC4)n(Cc4ccccc4)c3C[C@H]2CN1C(=O)c1ccccc1	?	1.3µM*
CN(C)c1nc(NCc2ccccc2)nc(Oc2ccc(=O)[nH]n2)n1	20µM*	12%
c1ccc(OCc2nn3c(-c4ccncc4)nnc3s2)cc1	24%	7%
CCc1ccc(N(CC(=O)NC2CCCC2)S(=O)(=O)c2c(C)noc2C)cc1	.	25%
N[C@@H](Cn1ccc(=O)n(Cc2ccccc2C(=O)O)c1=O)C(=O)O	4%	1%
CC1=CCC2C(=O)N(c3ccc(C)c(Br)c3)C(=O)C2C1 (stereo unspecified)	10%	11%
COc1ccccc1-c1nnc2sc(-c3cc4ccccc4o3)nn12	?	25µM*
CC1=C(C(=O)OCc2ccc3c(c2)OCO3)C(c2ccc(Cl)cc2)NC(=O)N1 (stereo unspecified)	32µM*	18%
CCCCC(=O)NC1(C(F)(F)F)C(=O)N(Cc2ccco2)C(C)=C1C(=O)OC (stereo unspecified)	16µM*	3%
